In PubChem BioAssay (NCI):
Compounds without any hit were thinned out: in the full panel of roughly 83,000, 20% have a hit.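 The endpoint reported here, percent growth, reads 100 for growth as untreated, 0 for no net growth and -100 for all cells dead.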 The source made the active and inactive calls. How the source made its calls: active means growth percent below 10; inactive means the rest.

What was measured:
Experiment in all cases: NCI-60 one-dose screen, 48 h (100 = growth as untreated, 0 = no growth, -100 = all killed)
Conditions in all cases: 10 µM unless noted
NCI-H226 lung = tested on: NCI-H226 lung
NCI-H322M lung = tested on: NCI-H322M lung
HOP-62 NSCLC = tested on: HOP-62 NSCLC
NCI-H460 lung = tested on: NCI-H460 lung
HOP-92 NSCLC = tested on: HOP-92 NSCLC
NCI-H522 lung = tested on: NCI-H522 lung
A549/ATCC NSCLC = tested on: A549/ATCC NSCLC
786-0 renal = tested on: 786-0 renal
COLO 205 colon = tested on: COLO 205 colon

Measured: growth

Cn1cc(-c2cc(N)n3nc(-c4cn(C)c5ccccc45)cc3n2)c2cc(Br)ccc21
active: NCI-H226 lung 2.38% | NCI-H322M lung 7.11% | HOP-62 NSCLC -45.2% | NCI-H460 lung -24.2% | HOP-92 NSCLC -59% | NCI-H522 lung -62.7% | A549/ATCC NSCLC 4.06% | 786-0 renal -85% | COLO 205 colon -79.1%

Nc1nnc(-c2c[nH]c3ccc(Br)cc23)c(-c2c[nH]c3ncc(Br)cc23)n1
inactive: NCI-H226 lung 39.3% | NCI-H322M lung 53.5% | HOP-62 NSCLC 49.4% | NCI-H460 lung 27.7% | HOP-92 NSCLC 21.5% | NCI-H522 lung 30.9% | 786-0 renal 34.7% | COLO 205 colon 48.3%

COC(=O)/C=C/c1cccc2c1C(=O)NC(C)(c1cc3ccccc3oc1=O)N2 (stereo unspecified)
inactive: NCI-H226 lung 63.1% | NCI-H322M lung 93.7% | HOP-62 NSCLC 72.4% | NCI-H460 lung 44.5% | HOP-92 NSCLC 50.7% | NCI-H522 lung 62% | A549/ATCC NSCLC 67.9% | 786-0 renal 58.9% | COLO 205 colon 63.1%

C#CCOc1ccc(/C=N/Nc2nc(-c3cc4cc(OC)ccc4oc3=O)cs2)cc1OC
inactive: NCI-H226 lung 14.2% | NCI-H322M lung 72.2% | NCI-H522 lung 42% | A549/ATCC NSCLC 10% | 786-0 renal 74.2% | COLO 205 colon 63.6%
active: NCI-H460 lung 8.62% | HOP-92 NSCLC -0.0146%

Cn1cc(-c2nnc(N)nc2-c2c[nH]c3ccc(Br)cc23)c2cc(Br)cnc21
inactive: NCI-H226 lung 74% | NCI-H322M lung 71.5% | HOP-62 NSCLC 70.7% | NCI-H460 lung 62.1% | HOP-92 NSCLC 43.4% | A549/ATCC NSCLC 59.5% | 786-0 renal 46.2% | COLO 205 colon 66.6%
active: NCI-H522 lung 6.2%

Cc1cc(C)cc(NC(=O)Cn2cc(COn3nnc4ccccc43)nn2)c1
inactive: NCI-H226 lung 101% | NCI-H322M lung 99.3% | HOP-62 NSCLC 115% | NCI-H460 lung 114% | HOP-92 NSCLC 117% | NCI-H522 lung 95.6% | A549/ATCC NSCLC 107% | 786-0 renal 101% | COLO 205 colon 117%

C#CCOc1cc(N(CC)CC)ccc1C(C(=O)NC(C)(C)C)N(C(=O)C1CCc2cc(F)ccc2O1)c1ccc(Br)cc1 (stereo unspecified)
inactive: NCI-H226 lung 81.2% | NCI-H322M lung 82.5% | HOP-62 NSCLC 77.1% | NCI-H460 lung 60.3% | HOP-92 NSCLC 89.6% | NCI-H522 lung 67.7% | A549/ATCC NSCLC 65.1% | 786-0 renal 81.7% | COLO 205 colon 59.1%
